Holding throughout (assay): NCI-60 one-dose screen, 48 h (100 = growth as untreated, 0 = no growth, -100 = all killed)
One experiment concerns HOP-92 NSCLC. The note with it: 10 µM unless noted.
The next experiment concerns NCI-H522 lung. To be noted: 10 µM unless noted.
In a further experiment the test system is COLO 205 colon. The note with it: 10 µM.
A further experiment relates to MALME-3M melanoma. To be noted: 10 µM unless noted.
A further experiment has as its system HT29 colon. The note with it: 10 µM unless noted.
Another experiment concerns SNB-75 CNS. The note with it: 10 µM unless noted.
A further experiment relates to PC-3 prostate. To be noted: 10 µM unless noted.
The test system of another experiment is SK-MEL-5 melanoma. To be noted: 10 µM unless noted.
The next experiment relates to EKVX NSCLC. The note with it: 10 µM unless noted.
For the next experiment, the system named is CAKI-1 renal. The note with it: 10 µM unless noted.
Another experiment deals with RPMI-8226 leukemia. The note with it: 10 µM unless noted.
A further experiment concerns OVCAR-5 ovarian. To be noted: 10 µM unless noted.
The test system of the next experiment is IGROV1 ovarian. The note with it: 10 µM.
A further experiment has as its system OVCAR-3 ovarian. The note with it: 10 µM unless noted.
For a further experiment, the system named is HS 578T breast. The note with it: 10 µM unless noted.
Another experiment concerns NCI-H226 lung. The note with it: 10 µM unless noted.
The subject of the next experiment is CCRF-CEM leukemia. The note with it: 10 µM unless noted.
Another experiment deals with MCF7 breast. The note with it: 10 µM unless noted.
In another experiment the test system is NCI-H322M lung. The note with it: 10 µM unless noted.

Compounds without any hit were thinned out: in the full panel of roughly 83,000, 20% have a hit.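 Note: values are percent growth. 100 is the growth of untreated cells, values between 100 and 0 indicate rising inhibition; between -100 and 0 indicates cell death.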 Values without a mark were called inactive. The source made the active and inactive calls. The calls were made as follows: active = growth percent below 10; inactive = the rest.

As for `CCC[CH2][Sn]([CH2]CCC)([CH2]CCC)[O]C(=O)c1ccc(Cl)cc1Cl`, the growth was -84.6% (active) in the experiment with HOP-92 NSCLC; -73.3% (active) in the experiment with NCI-H522 lung; -68.8% (active) with COLO 205 colon; -76.8% (active) in the experiment with MALME-3M melanoma; -64.7% (active) with HT29 colon; -93.2% (active) in the experiment with SNB-75 CNS. Besides, the growth was -76.8% (active) in the experiment with PC-3 prostate; -96.1% (active) in the experiment with SK-MEL-5 melanoma; -65% (active) in the experiment with EKVX NSCLC; -92.6% (active) with CAKI-1 renal; -29.7% (active) with RPMI-8226 leukemia; -95.1% (active) in the experiment with OVCAR-5 ovarian. The growth was -68.5% (active) in the experiment on IGROV1 ovarian, -98.3% (active) in the experiment with OVCAR-3 ovarian and -38.3% (active) with HS 578T breast.

With `O=[N+]([O-])c1cc([N+](=O)[O-])c(Cl)c(Cl)c1Cl`, the growth was 52.8% with NCI-H226 lung; 2.39% (active) in the experiment with HOP-92 NSCLC; -86.5% (active) in the experiment with NCI-H522 lung; -48.1% (active) with MALME-3M melanoma; -85.5% (active) with HT29 colon; 59.6% in the experiment on SNB-75 CNS. Also, the growth with PC-3 prostate is 57.1%; with EKVX NSCLC, 67.4%; in the experiment with CCRF-CEM leukemia it was -22.3% (active); in the experiment with OVCAR-5 ovarian, 65.6%; in the experiment with IGROV1 ovarian, 22%; in the experiment on OVCAR-3 ovarian, -99% (active).

`Oc1c(Br)cc(Br)cc1Br.[Cu+2]`: the growth is 90.5% in the experiment on HOP-92 NSCLC; 88.7% in the experiment with NCI-H522 lung; 108% with COLO 205 colon; 86.4% in the experiment with MALME-3M melanoma; 104% with HT29 colon; 98.7% in the experiment with SNB-75 CNS. The growth in the experiment with PC-3 prostate was 103%; with SK-MEL-5 melanoma, 102%; in the experiment on CCRF-CEM leukemia, 101%; with OVCAR-5 ovarian, 120%; with IGROV1 ovarian, 105%; in the experiment with OVCAR-3 ovarian it was 109%. Besides, the growth in the experiment on HS 578T breast was 109%; with MCF7 breast, 101%.

Turning to `C=C=[CH][Sn]([c]1ccccc1)([c]1ccccc1)[c]1ccccc1`, the growth with NCI-H226 lung was -40.4% (active); in the experiment with COLO 205 colon, -84.2% (active); in the experiment on MALME-3M melanoma it was -36.6% (active); in the experiment on HT29 colon it was -72.1% (active); in the experiment on SNB-75 CNS, 14.2%; with SK-MEL-5 melanoma, -81.5% (active). Besides, the growth is -32.7% (active) with EKVX NSCLC; -40.4% (active) in the experiment with CAKI-1 renal; -17.5% (active) with RPMI-8226 leukemia; -60.3% (active) in the experiment on OVCAR-5 ovarian; -22.2% (active) with IGROV1 ovarian; -94% (active) in the experiment with OVCAR-3 ovarian. For the same molecule, the growth is 27% with HS 578T breast and -52.5% (active) in the experiment with MCF7 breast.

`CC(C)OC(=S)[S-].[Au+].c1ccc([PH+](c2ccccc2)c2ccccc2)cc1`: the growth in the experiment with NCI-H322M lung was 99.4%; in the experiment on HOP-92 NSCLC, -23% (active); with NCI-H522 lung, -63.6% (active); with MALME-3M melanoma, 5.97% (active); in the experiment with HT29 colon, 55.7%; with PC-3 prostate, 42.9%. For the same molecule, the growth is 30.2% in the experiment on SK-MEL-5 melanoma; 82.9% in the experiment with EKVX NSCLC; 16.7% in the experiment on CAKI-1 renal; 10.9% in the experiment with CCRF-CEM leukemia; 3.19% (active) in the experiment on RPMI-8226 leukemia; 73.9% in the experiment with OVCAR-5 ovarian. The growth in the experiment on IGROV1 ovarian is 2.28% (active); in the experiment with OVCAR-3 ovarian it was -43% (active); with HS 578T breast, 15.6%; in the experiment with MCF7 breast, 2.73% (active).

Take `COc1c(O)c2c3c(c1OC)-c1ccccc1CC3N(C)CC2` (stereo not given): the growth in the experiment with NCI-H322M lung is 96.1%; in the experiment on NCI-H522 lung it was 88.6%; with MALME-3M melanoma it was 105%; in the experiment on HT29 colon, 110%; in the experiment on SNB-75 CNS, 82.4%; in the experiment on PC-3 prostate, 100%. Also, the growth is 108% in the experiment with SK-MEL-5 melanoma; 115% in the experiment on EKVX NSCLC; 94.3% in the experiment on CAKI-1 renal; 98.7% with CCRF-CEM leukemia; 96.8% in the experiment with IGROV1 ovarian; 109% in the experiment on OVCAR-3 ovarian. Besides, the growth is 110% in the experiment on HS 578T breast and 100% in the experiment on MCF7 breast.

In the case of `O=C(CCc1ccco1)NC1CCN(CC2(c3ccc(Cl)cc3)CCC2)CC1`, the growth in the experiment on NCI-H322M lung was 34.7%; in the experiment with HOP-92 NSCLC it was -21.9% (active); in the experiment with COLO 205 colon it was -30% (active); in the experiment on MALME-3M melanoma, -17.9% (active); with HT29 colon, 10.5%; in the experiment with SNB-75 CNS, 16%. The growth is 1.34% (active) in the experiment with PC-3 prostate; -9.97% (active) with SK-MEL-5 melanoma; 5.62% (active) with CAKI-1 renal; -5.13% (active) in the experiment on RPMI-8226 leukemia; 53.2% in the experiment with OVCAR-5 ovarian; 30.1% with IGROV1 ovarian. Also, the growth in the experiment on OVCAR-3 ovarian is 13.9%; with HS 578T breast, 28.7%; in the experiment with MCF7 breast, 2.88% (active).

As for `COc1ccc(C2=NN(c3ccccc3)C(c3sc(N(CCCl)CCCl)nc3Cl)C2)cc1` (stereo not given), the growth in the experiment with NCI-H226 lung is 76.2%; in the experiment with NCI-H322M lung it was 92.7%; in the experiment on NCI-H522 lung, 71%; with COLO 205 colon, 92.1%; in the experiment on MALME-3M melanoma, 99.3%; with HT29 colon, 72.6%. Further, the growth in the experiment on PC-3 prostate is 69.5%; with SK-MEL-5 melanoma, 83.7%; with EKVX NSCLC it was 86%; in the experiment with CCRF-CEM leukemia it was 86.1%; in the experiment on OVCAR-5 ovarian, 90.1%; in the experiment on IGROV1 ovarian, 121%. In addition, the growth with OVCAR-3 ovarian was 93.3%; in the experiment on HS 578T breast it was 80.9%; in the experiment on MCF7 breast, 87.3%.

With `OC1CCCCC1N1CCC(c2ccccc2)CC1` (stereo not given), the growth with NCI-H226 lung was 114%; in the experiment on COLO 205 colon, 107%; in the experiment with MALME-3M melanoma, 103%; in the experiment on HT29 colon it was 97.3%; with SNB-75 CNS, 86%; in the experiment on SK-MEL-5 melanoma it was 106%. The growth was 104% in the experiment on EKVX NSCLC; 96.5% with CAKI-1 renal; 99.2% with CCRF-CEM leukemia; 107% in the experiment on RPMI-8226 leukemia; 112% in the experiment with IGROV1 ovarian; 106% in the experiment with OVCAR-3 ovarian. Further, the growth in the experiment on HS 578T breast was 108%.

For `ClCCN(CCCl)C(c1ccccc1)c1ccc(Cl)cc1` (stereo not given), the growth in the experiment on NCI-H226 lung is 75.4%; in the experiment with HOP-92 NSCLC, 57.4%; in the experiment with NCI-H522 lung it was 65%; in the experiment on COLO 205 colon, 114%; with HT29 colon, 63%; in the experiment with SNB-75 CNS, 81.8%. Further, the growth in the experiment on PC-3 prostate was 52%; with SK-MEL-5 melanoma, 54.9%; with EKVX NSCLC, 102%; in the experiment with CAKI-1 renal, 10.1%; with CCRF-CEM leukemia it was 15.3%; with RPMI-8226 leukemia, 42.1%. For the same molecule, the figures for the growth with OVCAR-5 ovarian and in the experiment with OVCAR-3 ovarian were 118% and 91.9%, respectively.

On to `C[C@]12C[C@H](O)[C@H]3[C@@H](CCC4=CC(=O)CC[C@@]43C)[C@@H]1CC[C@@H]2O`, for which the growth with NCI-H322M lung is 110%; in the experiment with COLO 205 colon it was 99.8%; in the experiment with SNB-75 CNS, 85.7%; in the experiment on PC-3 prostate, 95.3%; in the experiment with SK-MEL-5 melanoma, 100%; in the experiment with EKVX NSCLC it was 94.8%. Moreover, the growth in the experiment with CAKI-1 renal is 88%; with CCRF-CEM leukemia, 97.3%; with RPMI-8226 leukemia it was 98.3%; in the experiment with OVCAR-5 ovarian it was 105%; in the experiment with OVCAR-3 ovarian, 112%; with HS 578T breast, 105%. Besides, the growth with MCF7 breast was 103%.
